{"source": "PubChem BioAssay", "note": "Values without a mark were called inactive. Activity calls are given as the source filed them.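 Rule for the calls: active = mean inhibition over 43.08%, the solvent-only control mean plus 3 SD; inactive = the rest.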 Square brackets hold non-standard residues; d marks the D form. Peptide text beside a SMILES is read from it. NMeY = CN[C@@H](Cc1ccc(O)cc1)C(=O)O; NMeF = CN[C@@H](Cc1ccccc1)C(=O)O; 2Abz = Nc1ccccc1C(=O)O", "data": [{"target": "Nuclear receptor coactivator 3 (Homo sapiens) (UniProt Q9Y6Q9)", "sequence (Q9Y6Q9 whole entry, looked up, the tested form may be a part)": "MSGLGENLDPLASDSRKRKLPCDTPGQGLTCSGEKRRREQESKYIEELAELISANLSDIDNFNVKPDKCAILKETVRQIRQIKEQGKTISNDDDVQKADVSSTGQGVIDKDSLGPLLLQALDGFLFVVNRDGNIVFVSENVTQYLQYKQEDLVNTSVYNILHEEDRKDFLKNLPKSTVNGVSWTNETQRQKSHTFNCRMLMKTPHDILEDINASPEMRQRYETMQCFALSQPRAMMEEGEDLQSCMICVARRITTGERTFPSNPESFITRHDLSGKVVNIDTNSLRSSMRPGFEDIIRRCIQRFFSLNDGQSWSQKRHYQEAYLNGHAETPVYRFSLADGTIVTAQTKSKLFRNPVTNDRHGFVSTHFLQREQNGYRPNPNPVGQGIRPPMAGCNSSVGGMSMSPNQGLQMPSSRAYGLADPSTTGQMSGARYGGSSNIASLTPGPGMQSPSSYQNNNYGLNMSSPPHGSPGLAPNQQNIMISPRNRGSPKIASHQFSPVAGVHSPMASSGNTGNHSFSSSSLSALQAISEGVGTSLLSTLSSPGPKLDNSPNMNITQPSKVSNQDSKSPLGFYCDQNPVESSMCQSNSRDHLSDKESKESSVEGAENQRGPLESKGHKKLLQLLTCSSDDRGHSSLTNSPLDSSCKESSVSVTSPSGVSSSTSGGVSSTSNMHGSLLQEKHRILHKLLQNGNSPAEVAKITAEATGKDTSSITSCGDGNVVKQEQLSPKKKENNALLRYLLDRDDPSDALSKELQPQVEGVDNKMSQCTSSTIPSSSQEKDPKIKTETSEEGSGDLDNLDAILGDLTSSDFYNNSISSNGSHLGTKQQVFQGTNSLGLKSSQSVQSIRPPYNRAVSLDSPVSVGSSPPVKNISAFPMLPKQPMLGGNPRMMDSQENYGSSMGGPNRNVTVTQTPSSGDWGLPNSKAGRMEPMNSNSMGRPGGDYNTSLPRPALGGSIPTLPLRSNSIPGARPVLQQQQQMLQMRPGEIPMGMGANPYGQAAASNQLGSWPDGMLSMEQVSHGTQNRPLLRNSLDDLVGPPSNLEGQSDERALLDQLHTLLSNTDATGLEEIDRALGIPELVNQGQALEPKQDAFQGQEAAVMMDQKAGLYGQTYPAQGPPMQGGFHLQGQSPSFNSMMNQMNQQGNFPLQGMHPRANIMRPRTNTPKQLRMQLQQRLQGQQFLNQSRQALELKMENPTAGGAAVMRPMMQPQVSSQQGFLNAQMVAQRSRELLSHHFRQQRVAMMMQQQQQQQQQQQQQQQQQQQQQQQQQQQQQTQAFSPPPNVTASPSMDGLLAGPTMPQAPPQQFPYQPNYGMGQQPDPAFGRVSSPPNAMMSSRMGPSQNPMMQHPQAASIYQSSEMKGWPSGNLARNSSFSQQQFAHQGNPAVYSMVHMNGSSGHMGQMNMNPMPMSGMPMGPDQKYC", "experiment": "NCOA3 GAL4-fusion reporter inhibition – cell-based, luminescence, quadruplicate, confirmation (AID 588792);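 note: 0% = DMSO treated cells and 100% = gossypol at 36 µM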", "conditions": "HEK293 GAL4-SRC3 luciferase reporter, at 3.6 µM, active compounds read high", "values": [{"smiles": "O=C(NCc1ccc(Cl)cc1)c1cccc(NC(=O)c2ccccc2)c1", "inhibition": "-5.52%"}, {"smiles": "Cc1ccc(C)c(N2CCN(C(=O)C34CC5CC(C3)CC(n3nnc(C)n3)(C5)C4)CC2)c1", "inhibition": "3.92%"}, {"smiles": "COc1ccc(C2OC(=O)CC2C(=O)NCc2ccc(F)cc2)cc1OC", "note": "(centres undefined)", "inhibition": "-5.31%"}, {"smiles": "CC(C)C[C@@H]1NC(=O)[C@H](Cc2ccccc2)N(C)C(=O)[C@H](C)NC(=O)c2ccccc2NC(=O)[C@H](Cc2ccc(O)cc2)N(C)C1=O", "note": "(cyclo([2Abz]A[NMeF]L[NMeY]))", "inhibition": "18.1%"}, {"smiles": "Cc1ccc(NC(=O)C(=Cc2ccc(C(=O)O)cc2)C(=O)Nc2ccc(C)cc2C)c(C)c1", "inhibition": "32.6%"}, {"smiles": "O=C(COc1ccccc1[N+](=O)[O-])Nc1ccc(N2CCN(C(=O)c3cccs3)CC2)cc1", "inhibition": "-7.09%"}, {"smiles": "c1ccc2c(c1)Nc1ccncc1S2", "inhibition": "31.2%"}, {"smiles": "O=C(Nc1nc2ccccc2s1)C1c2ccccc2Oc2ccccc21", "inhibition": "39.2%"}, {"smiles": "COc1cc(/C=C2/SC(=S)N(c3ccccc3)C2=O)ccc1Oc1nc(N2CCOCC2)nc(N2CCOCC2)n1", "inhibition": "4.82%"}, {"smiles": "O=C(NC(=S)NNC(=O)c1ccccc1O)c1ccc(F)cc1", "inhibition": "19%"}, {"smiles": "CCc1nc2ccccc2c(=O)n1NCCc1ccccc1", "inhibition": "-4.18%"}, {"smiles": "COc1cccc(-c2c(C(=O)N/N=C/c3ccncc3)nnn2-c2nonc2N)c1", "inhibition": "3.64%"}, {"smiles": "O=C(N/N=C/c1c(O)ccc2ccccc12)c1ccc(Br)o1", "inhibition": "57.3% (active)"}, {"smiles": "COc1ccc(C(=O)NCC(=O)OCc2c(Cl)cccc2Cl)cc1OC", "inhibition": "-0.66%"}]}]}
